Laboratory results: PubChem BioAssay (EPA / NIEHS)
The source made the active and inactive calls. Rule for the calls: active = hit-call score of the fitted dose curve at least 0.9, where 1 is the maximum; inactive = score below 0.9.

Each molecule was assayed on CYP4A11 (gene 1579) (assay: LTEA_HepaRG_CYP4A11: Life Technologies and Expression Analysis (LTEA) Assay for CYP4A11 using HepaRG (AID 2283486)). Settings: mRNA level, 48 h; actives raise or lower the signal.
In short: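 Human hepatic HepaRG cultures receive duplicate 48 h exposures across a concentration-response series topping at 100 uM. Expression changes in CYP4A11 are measured by qRT-PCR relative to DMSO controls.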
With `Cc1oc2c(NC(=O)c3c(Cl)cccc3Cl)cccc2c1C(C)(C)O` the AC50 was 24.6 µM (active). In the case of `CC/C(=C(/CC)c1ccc(O)cc1)c1ccc(O)cc1`, the AC50 is reported as 83.4 µM (active). In the case of `CC(C)(c1cc(Br)c(O)c(Br)c1)c1cc(Br)c(O)c(Br)c1`, the outcome is reported as “inactive”. In the case of `NCc1cccc(C2CCN(C(=O)c3ccc(C#Cc4ccccc4F)o3)CC2)c1`, the AC50 is reported as 82.4 µM (active). `O=C(O)Cn1c(=O)n(Cc2ccc(Br)cc2F)c(=O)c2ccc(Cl)cc21` was tested, and the outcome was “inactive”. `CC1=CC(=O)/C(=C(/C)O)C(=O)O1` was tested, and the outcome was “inactive”. With `O=C(O)c1ccccc1-n1cc(C(=O)O)c(=O)c2cc(Nc3c(F)cc(F)cc3Cl)c(Cl)cc21` the outcome was “inactive”. In the case of `CN1C(=O)CC[C@H]1c1cccnc1`, the outcome is reported as “inactive”. In the case of `Oc1ccccc1`, the outcome is reported as “inactive”. In the case of `CN(C)c1ccc(C(=C2C=CC(=[N+](C)C)C=C2)c2ccc(N(C)C)cc2)cc1`, the AC50 is reported as 3.37 µM (active). In the case of `O=C(OCCCCCCOC(=O)c1ccccc1)c1ccccc1`, the outcome is reported as “inactive”. In the case of `O=c1ccc2ccccc2o1`, the outcome is reported as “inactive”. For `CCCCOC(=O)CC(CC(=O)OCCCC)(OC(C)=O)C(=O)OCCCC`, the outcome was “inactive”. In the case of `O=C(Nc1ccc(Cl)cc1)Nc1ccc(Cl)c(Cl)c1`, the AC50 is reported as 28.7 µM (active). For `CC(O)CC(C)(C)O` (centres undefined), the outcome was “inactive”. With `CCCCCCCCOC(=O)c1cc(O)c(O)c(O)c1` the outcome was “inactive”. With `CC[C@H](NC(=O)c1cc(F)ccc1NS(=O)(=O)c1cccc2cccnc12)c1ccccc1` the AC50 was 22.4 µM (active). `CN(C)C(=O)C1(N2CCCCC2)CCN(CC[C@@]2(c3ccc(Cl)c(Cl)c3)CN(C(=O)c3ccccc3)CCO2)CC1` was tested, and the AC50 was 14.9 µM (active). In the case of `CC1(C)NC(=O)N(c2ccc([N+](=O)[O-])c(C(F)(F)F)c2)C1=O`, the AC50 is reported as 69.3 µM (active). For `CCCCCCCCCCCC[N+](C)(C)C`, the AC50 was 76.2 µM (active). With `Cc1ccc2oc(CN(Cc3ccccc3)C(=O)Nc3c(F)cc(F)cc3F)c(-c3ccc(Cl)cc3)c2c1` the AC50 was 34.8 µM (active).

These molecules were tested on Cytochrome P450 3A4 (Homo sapiens) (UniProt P08684) (assay: LTEA_HepaRG_CYP3A4: Life Technologies and Expression Analysis (LTEA) Assay for CYP3A4 using HepaRG (AID 2283487)). Settings: mRNA level, 48 h; actives raise or lower the signal.
Chain of Cytochrome P450 3A4 (Homo sapiens) (P08684 whole entry, looked up): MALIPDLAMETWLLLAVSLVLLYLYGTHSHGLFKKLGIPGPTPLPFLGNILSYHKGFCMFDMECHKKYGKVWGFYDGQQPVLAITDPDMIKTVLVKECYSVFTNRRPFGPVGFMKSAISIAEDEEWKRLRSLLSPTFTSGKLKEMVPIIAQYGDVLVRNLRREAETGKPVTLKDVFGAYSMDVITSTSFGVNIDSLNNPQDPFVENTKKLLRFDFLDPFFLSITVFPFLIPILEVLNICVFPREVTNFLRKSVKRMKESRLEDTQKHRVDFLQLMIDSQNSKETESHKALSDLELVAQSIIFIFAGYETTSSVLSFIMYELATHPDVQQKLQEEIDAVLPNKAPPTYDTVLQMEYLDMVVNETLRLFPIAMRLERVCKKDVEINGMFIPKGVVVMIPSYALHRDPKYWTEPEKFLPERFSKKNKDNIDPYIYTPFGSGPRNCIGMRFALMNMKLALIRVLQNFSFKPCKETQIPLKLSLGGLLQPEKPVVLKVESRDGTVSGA
In short: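 CYP3A4 transcript measured by TaqMan qRT-PCR and normalized to three housekeeping genes after 48 h chemical exposure of human HepaRG cells. Top concentration 100 uM, half-log steps, 0.5% DMSO vehicle; gain or loss fitted against DMSO baseline.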
With `O=C1c2ccccc2C(=O)N1CCc1noc(-c2ccc(CN3CCCCCC3)s2)n1` the outcome was “inactive”. `CC(C)(C)c1cc(/C=C2\SC(N)=NC2=O)cc(C(C)(C)C)c1O` was tested, and the AC50 was 90.9 µM (active). In the case of `CCCCOC(=O)c1ccc(O)cc1`, the outcome is reported as “inactive”. For `O=c1c(-c2ccc(O)cc2)coc2cc(O)cc(O)c12`, the outcome was “inactive”. With `O=C(O)c1ccccc1C(=O)OCc1ccccc1` the outcome was “inactive”. With `CCN(Cc1cccc(S(=O)(=O)O)c1)c1ccc(C(=C2C=CC(=[N+](CC)Cc3cccc(S(=O)(=O)O)c3)C=C2)c2ccccc2S(=O)(=O)[O-])cc1` the outcome was “inactive”. With `O=CCCCC=O` the outcome was “inactive”. In the case of `O=C=NCCCCCCN=C=O`, the outcome is reported as “inactive”. With `OC12N=C(c3ccccc3)SC1Cc1cc(Cl)ccc12` (centres undefined) the AC50 was 81.3 µM (active). For `CCCC(=O)OCCC(C)C`, the outcome was “inactive”. For `Cc1cn([C@H]2C[C@H](N=[N+]=[N-])[C@@H](CO)O2)c(=O)[nH]c1=O`, the outcome was “inactive”. For `c1ccc(C[n+]2cccc3ccccc32)cc1`, the AC50 was 33.4 µM (active). In the case of `Cc1oc2c(NC(=O)c3c(Cl)cccc3Cl)cccc2c1C(C)(C)O`, the AC50 is reported as 81.9 µM (active). For `CC(C)(c1cc(Br)c(O)c(Br)c1)c1cc(Br)c(O)c(Br)c1`, the outcome was “inactive”. In the case of `NCc1cccc(C2CCN(C(=O)c3ccc(C#Cc4ccccc4F)o3)CC2)c1`, the AC50 is reported as 75.2 µM (active). `CC1=CC(=O)/C(=C(/C)O)C(=O)O1` was tested, and the outcome was “inactive”. With `O=C(O)c1ccccc1-n1cc(C(=O)O)c(=O)c2cc(Nc3c(F)cc(F)cc3Cl)c(Cl)cc21` the AC50 was 3.09 µM (active). In the case of `CN1C(=O)CC[C@H]1c1cccnc1`, the outcome is reported as “inactive”. For `Oc1ccccc1`, the outcome was “inactive”. With `O=C(OCCCCCCOC(=O)c1ccccc1)c1ccccc1` the outcome was “inactive”. For `O=c1ccc2ccccc2o1`, the outcome was “inactive”. For `CC(O)CC(C)(C)O` (centres undefined), the outcome was “inactive”. With `CCCCCCCCOC(=O)c1cc(O)c(O)c(O)c1` the outcome was “inactive”. `CC[C@H](NC(=O)c1cc(F)ccc1NS(=O)(=O)c1cccc2cccnc12)c1ccccc1` was tested, and the AC50 was 0.957 µM (active). `CN(C)C(=O)C1(N2CCCCC2)CCN(CC[C@@]2(c3ccc(Cl)c(Cl)c3)CN(C(=O)c3ccccc3)CCO2)CC1` was tested, and the AC50 was 25.7 µM (active). With `CCCCCCCCCCCC[N+](C)(C)C` the AC50 was 58.6 µM (active). For `Cc1ccc2oc(CN(Cc3ccccc3)C(=O)Nc3c(F)cc(F)cc3F)c(-c3ccc(Cl)cc3)c2c1`, the AC50 was 5.39 µM (active).

These molecules were tested on DNA damage-inducible transcript 3 (DDIT3), DDIT3 (gene 1649) (assay: LTEA_HepaRG_DDIT3: Life Technologies and Expression Analysis (LTEA) Assay for DNA damage-inducible transcript 3 (DDIT3) using HepaRG (AID 2283488)). Settings: mRNA level, 48 h; actives raise or lower the signal.
In short: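 Eight-point concentration-response (100 uM highest, half-log dilutions) in HepaRG, 48 h, duplicate wells. Endpoint: qRT-PCR mRNA, normalized (ACTB, GAPDH, POLR2A), bidirectional fitting with DMSO as baseline.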
For `Clc1ccccc1C(c1ccccc1)(c1ccccc1)n1ccnc1`, the AC50 was 86.5 µM (active). With `CC/C(=C(/CC)c1ccc(O)cc1)c1ccc(O)cc1` the AC50 was 67.6 µM (active). With `CN(C)c1ccc(C(=C2C=CC(=[N+](C)C)C=C2)c2ccc(N(C)C)cc2)cc1` the AC50 was 1.38 µM (active). With `O=C(Nc1ccc(Cl)cc1)Nc1ccc(Cl)c(Cl)c1` the AC50 was 26.6 µM (active).

These molecules were tested on Pro-epidermal growth factor (Homo sapiens) (UniProt P01133) (assay: LTEA_HepaRG_EGF: Life Technologies and Expression Analysis (LTEA) Assay for Epidermal growth factor (EGF) using HepaRG (AID 2283489)). Settings: mRNA level, 48 h; actives raise or lower the signal.
In short: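 Concentration-response mRNA assay: HepaRG cells dosed 48 h (max 100 uM, 0.5% DMSO), EGF measured by qRT-PCR and normalized to ACTB/GAPDH/POLR2A.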
With `O=C1c2ccccc2C(=O)N1CCc1noc(-c2ccc(CN3CCCCCC3)s2)n1` the outcome was “inactive”. `CC(C)(C)c1cc(/C=C2\SC(N)=NC2=O)cc(C(C)(C)C)c1O` was tested, and the outcome was “inactive”. `CCCCOC(=O)c1ccc(O)cc1` was tested, and the outcome was “inactive”. `O=c1c(-c2ccc(O)cc2)coc2cc(O)cc(O)c12` was tested, and the outcome was “inactive”. For `O=C(O)c1ccccc1C(=O)OCc1ccccc1`, the outcome was “inactive”. For `CCN(Cc1cccc(S(=O)(=O)O)c1)c1ccc(C(=C2C=CC(=[N+](CC)Cc3cccc(S(=O)(=O)O)c3)C=C2)c2ccccc2S(=O)(=O)[O-])cc1`, the outcome was “inactive”. `O=CCCCC=O` was tested, and the outcome was “inactive”. For `c1ccc2ccccc2c1`, the outcome was “inactive”. In the case of `O=C=NCCCCCCN=C=O`, the outcome is reported as “inactive”. For `CO[C@H]1/C=C/O[C@@]2(C)Oc3c(C)c(O)c4c(O)c(c(/C=N/N5CCN(C)CC5)c(O)c4c3C2=O)NC(=O)/C(C)=C\C=C\[C@H](C)[C@H](O)[C@@H](C)[C@@H](O)[C@@H](C)[C@H](OC(C)=O)[C@@H]1C`, the outcome was “inactive”. `OC12N=C(c3ccccc3)SC1Cc1cc(Cl)ccc12` (centres undefined) was tested, and the outcome was “inactive”. `Clc1ccccc1C(c1ccccc1)(c1ccccc1)n1ccnc1` was tested, and the AC50 was 15.8 µM (active). `CCCC(=O)OCCC(C)C` was tested, and the outcome was “inactive”. For `Cc1cn([C@H]2C[C@H](N=[N+]=[N-])[C@@H](CO)O2)c(=O)[nH]c1=O`, the outcome was “inactive”. In the case of `c1ccc(C[n+]2cccc3ccccc32)cc1`, the outcome is reported as “inactive”. In the case of `Cc1oc2c(NC(=O)c3c(Cl)cccc3Cl)cccc2c1C(C)(C)O`, the outcome is reported as “inactive”. For `CC/C(=C(/CC)c1ccc(O)cc1)c1ccc(O)cc1`, the outcome was “inactive”. `CC(C)(c1cc(Br)c(O)c(Br)c1)c1cc(Br)c(O)c(Br)c1` was tested, and the outcome was “inactive”. With `NCc1cccc(C2CCN(C(=O)c3ccc(C#Cc4ccccc4F)o3)CC2)c1` the outcome was “inactive”. For `C[C@]12CC[C@@H]3c4ccc(O)cc4CC[C@H]3[C@@H]1CCC2=O`, the AC50 was 22.4 µM (active). `O=C(O)Cn1c(=O)n(Cc2ccc(Br)cc2F)c(=O)c2ccc(Cl)cc21` was tested, and the outcome was “inactive”. In the case of `CC1=CC(=O)/C(=C(/C)O)C(=O)O1`, the outcome is reported as “inactive”. For `O=C(O)c1ccccc1-n1cc(C(=O)O)c(=O)c2cc(Nc3c(F)cc(F)cc3Cl)c(Cl)cc21`, the outcome was “inactive”. For `CN1C(=O)CC[C@H]1c1cccnc1`, the outcome was “inactive”. In the case of `Oc1ccccc1`, the outcome is reported as “inactive”. In the case of `CN(C)c1ccc(C(=C2C=CC(=[N+](C)C)C=C2)c2ccc(N(C)C)cc2)cc1`, the AC50 is reported as 88.8 µM (active). With `O=C(OCCCCCCOC(=O)c1ccccc1)c1ccccc1` the outcome was “inactive”. With `O=c1ccc2ccccc2o1` the outcome was “inactive”. For `CCCCOC(=O)CC(CC(=O)OCCCC)(OC(C)=O)C(=O)OCCCC`, the outcome was “inactive”. In the case of `O=C(Nc1ccc(Cl)cc1)Nc1ccc(Cl)c(Cl)c1`, the AC50 is reported as 50 µM (active). In the case of `CC(O)CC(C)(C)O` (centres undefined), the outcome is reported as “inactive”. For `CCCCCCCCOC(=O)c1cc(O)c(O)c(O)c1`, the outcome was “inactive”. `CC[C@H](NC(=O)c1cc(F)ccc1NS(=O)(=O)c1cccc2cccnc12)c1ccccc1` was tested, and the AC50 was 11.5 µM (active). For `CN(C)C(=O)C1(N2CCCCC2)CCN(CC[C@@]2(c3ccc(Cl)c(Cl)c3)CN(C(=O)c3ccccc3)CCO2)CC1`, the AC50 was 25.3 µM (active). With `CC1(C)NC(=O)N(c2ccc([N+](=O)[O-])c(C(F)(F)F)c2)C1=O` the outcome was “inactive”. For `CCCCCCCCCCCC[N+](C)(C)C`, the outcome was “inactive”. `Cc1ccc2oc(CN(Cc3ccccc3)C(=O)Nc3c(F)cc(F)cc3F)c(-c3ccc(Cl)cc3)c2c1` was tested, and the outcome was “inactive”.
